Measurements reported in PubChem BioAssay AID1625 (Sanford-Burnham Center for Chemical Genomics, 2009).
Out of some 190,000 compounds screened, about 570 (0.3%) were called active. This is one part of a sample in which actives are shown more often than they occur.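 The calls were made as follows: active = z-score above 3 at 5 µM with at least 500 cells counted in the well; inconclusive = wells under 500 cells, flagged as cytotoxic or low count; inactive = the rest.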

test: insulin promoter activators in MIN6 cells, imaging, high-content screening, mouse beta cells (AID 1625); conditions: MIN6 insulin promoter-GFP reporter, at 5 µM; cell count: measured here: cytotoxicity, nuclei count; z-score: stronger effect = higher value;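 as to cell count: total cells summed across four imaged fields per well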

SMILES	cell count [cells]	z-score
CCCS(=O)(=O)C(=C1Nc2ccccc2N1)S(=O)(=O)CCC	1240	0.09 (inactive)
CS(=O)(=O)c1ccc2nnn(OCC(=O)Nc3cccc(C#N)c3)c2c1	1340	-0.14 (inactive)
Cc1cc(C)cc(NC(=O)C2CCN(c3nc(C)cc(C)n3)CC2)c1	1460	-0.69 (inactive)
COCc1cc(=O)[nH]c(SC)n1	1140	-0.01 (inactive)
CCc1nnc(NC(=O)CCC(=O)O)s1	879	-0.23 (inactive)
COc1ccc(Nc2cc(=O)n(-c3ccccc3)c3c2c(=O)n(C)c(=O)n3C)cc1	991	0.04 (inactive)
Cc1ccc(C(=O)NC(=S)NCc2cccnc2)cc1	1660	1.63 (inactive)
CC1Cc2ccccc2N1S(=O)(=O)c1ccc(Cl)nc1 (centres undefined)	1130	0.1 (inactive)
O=C(O)CC1=C(Nc2ccccc2)C(=O)N(c2ccccc2)C1c1ccc(Cl)cc1 (centres undefined)	1370	-0.28 (inactive)
CC(=O)c1ccc(-c2ccc(Cn3c(C)nc4cc(N)c(C)nc43)cc2)cc1	1520	0.28 (inactive)
O=C(NNC(=S)NC(=O)c1cn(-c2ccccc2)nc1-c1ccccc1)c1ccncc1	1140	-0.61 (inactive)
COCCNC(=O)c1onc(CSc2cccc(C)c2)c1C(=O)O	1620	3.82 (active)
CCc1cccc(CC)c1NC(=S)Nc1ccc2cn[nH]c2c1	1180	-0.06 (inactive)
O=C1CCCCC(=O)c2ccccc2N1	1400	0.07 (inactive)
CC(C)OP(=O)(OC(C)C)C(Nc1ccccc1)c1cccc([N+](=O)[O-])c1 (centres undefined)	992	-0.35 (inactive)
Cc1ccc(OCC(=O)c2cc(C)n(Cc3ccco3)c2C)c([N+](=O)[O-])n1	717	0.32 (inactive)
C=CCC(Nc1ccccc1)c1cccc(OC)c1OC (centres undefined)	1080	-0.62 (inactive)
Cn1c(SCC(=O)c2ccc(F)cc2)nnc1-c1ccccn1	1430	-0.19 (inactive)
COc1ccc(OC)c(CNC(=O)c2cc(=O)[nH]c3ccc(S(=O)(=O)N4CCCC4)cc23)c1	1540	-0.29 (inactive)
Cc1c(C(=O)N2CCCc3ccccc32)sc2nc(-c3ccccc3)cn12	661	1.22 (inactive)
CC1=C(C(N)=O)C(c2sccc2C)n2nnnc2N1 (centres undefined)	787	1.11 (inactive)
CC(C)CNC(=O)C(=O)NCc1ccccc1	1620	-0.28 (inactive)

SMILES	cell count [cells]	z-score
CC1CCN(c2ccc([N+](=O)[O-])cc2C(N)=O)CC1	1470	0.15 (inactive)
O=C(CSc1ccc(-c2ccccc2)nn1)NCC1CCCO1 (centres undefined)	1230	3.02 (active)
COc1ccc(OC)c(S(=O)(=O)NCCC(C)C)c1	1220	-0.95 (inactive)
O=C(Cc1nn[nH]n1)NCCC1=CCCCC1	1260	-0.63 (inactive)
O=C1CCCCC1C(=O)c1ccccc1 (centres undefined)	991	-0.12 (inactive)
COc1cc(SC)ccc1C(=O)Nc1cc(C)ccn1	1210	0 (inactive)
Cc1cc2nc(C(F)(F)F)cc(-c3cccs3)n2n1	1200	-0.13 (inactive)
Cc1ccnc(NC(=O)CCCOc2ccccc2)c1	1410	-0.12 (inactive)
COC(=O)c1sccc1NC(=O)c1cc(OC)c(OC)c(OC)c1	1440	3.71 (active)
CCCN(CCC)CC(O)COc1ccccc1C(=O)Nc1ccccc1 (centres undefined)	1020	-0.54 (inactive)
COc1ccc(C2C(C(=O)Nc3ccccc3OC)=C(C)Nc3nnnn32)c(OC)c1 (centres undefined)	1590	0.06 (inactive)
CCCCN(CCCC)CC(O)Cn1c2ccccc2c(=O)c2ccccc21 (centres undefined)	1110	-0.27 (inactive)
CCOc1ccc(OCC)c(-c2c(=O)n(OCc3ccc(Cl)cc3)c3ccccc3[n+]2[O-])c1	1410	3.34 (active)
O=c1c2cc(-c3ccccc3)sc2nc2n1N=C(c1cccs1)CS2	940	0.28 (inactive)
Cc1ccc(C(=O)N/C(=C/c2cccs2)C(=O)N2CCCCC2)cc1	1270	0.22 (inactive)
CCCCNC(=O)c1onc(CSc2cccc(OC)c2)c1C(=O)O	1420	-0.14 (inactive)
CCOC(=O)CN(C(=O)COc1nc(-c2ccccc2)cc(C)c1C#N)c1ccc(F)cc1	1080	-0.04 (inactive)
Cc1ccc(NNC(=O)C2CCC2)cc1C	1450	-0.26 (inactive)
CCOc1ccc(C2C(C(=O)O)c3ccccc3C(=O)N2CCN2CCOCC2)cc1 (centres undefined)	1350	4.94 (active)
O=c1c([N+](=O)[O-])cccn1Cc1ccc(F)cc1Cl	1280	3.36 (active)
COc1ccc(-n2c(SCC(=O)OC(C)C)nnc2-c2ccccn2)cc1	1260	0.29 (inactive)
CN(C)/C=C1/Nc2ccccc2C1=O	636	4.71 (active)

SMILES	cell count [cells]	z-score
COC(=O)c1sccc1NC(=O)c1csc2c1CCCC2	1260	-0.75 (inactive)
O=[N+]([O-])c1ccccc1NCc1ccccc1Cl	1120	0.76 (inactive)
Cc1ccc(C(=O)N/C(=C\c2ccco2)C(=O)N2CCSCC2)cc1C	1360	-0.32 (inactive)
CCOc1ccc(NS(=O)(=O)c2cc(C)c(C)cc2C)cc1	1460	0.61 (inactive)
O=C(CN1C(=O)CC(c2ccccc2)S(=O)(=O)c2ccccc21)NC1CCCC1 (centres undefined)	1220	-1.1 (inactive)
CCc1nnc(NC(=O)CCC(=O)NCc2ccccc2OC)s1	1600	4.05 (active)
CCOc1cccc(SCc2noc(C(=O)NC(C)C)c2C(=O)O)c1	1590	-0.64 (inactive)
Cc1ccc(SC(C)C(=O)NCc2ccc(F)cc2)cc1 (centres undefined)	1600	0.03 (inactive)
COc1ccc(C2C(C(=O)N3CCN(c4ccc(OC)cc4)CC3)c3ccccc3C(=O)N2C)cc1 (centres undefined)	1330	-1.17 (inactive)
CC(C)CCN1CCN(C/C=C/c2ccco2)CC1CCO (centres undefined)	1410	1.56 (inactive)
COCc1cc(=O)oc2cc(NS(=O)(=O)c3ccc(C)cc3)ccc12	1024	0.12 (inactive)
Cc1oc(C(N)=O)cc1COc1ccc(C(N)=O)cc1	1120	-0.28 (inactive)
CCOC(=O)C1=NN(c2ccc(Cl)cc2)/C(=C/C2=NCCc3cc(OC)c(OC)cc32)S1	1380	0.35 (inactive)
Cc1ccc(-n2[nH]c(C)c(/C=N/NC(=O)c3cccc([N+](=O)[O-])c3)c2=O)cc1C	1370	0.35 (inactive)
O=C(Nc1ccc(Cl)cc1)/C(=C1\CCCN1)[N+](=O)[O-]	1400	0.56 (inactive)
CCN(CC)c1ccc(C(=O)N/N=C/c2ccc(N3CCOCC3)cc2)cc1	1830	3.38 (active)
O=S(=O)(NC(=S)Nc1ccccc1)c1ccc(F)cc1	1080	-0.63 (inactive)
CCOc1ccc(NC(=S)N2CCCCCC2)cc1	1240	-0.11 (inactive)
CCN(CC(=O)Nc1cccc(S(N)(=O)=O)c1)Cc1nc2ccccc2c(=O)[nH]1	1090	0.21 (inactive)
O=C(CNC(=O)c1ccccc1)NCC(=O)OCC(=O)c1ccccc1	1240	-0.32 (inactive)
O=C(NCCc1csc(-c2ccccc2)n1)c1ccccc1F	879	4.15 (active)
CCCCOc1ccc(CON(C(C)=O)C(C)=O)cc1Cl	1140	-0.26 (inactive)

SMILES	cell count [cells]	z-score
S=C(NCCc1ccccc1)N1CCn2cccc2C1c1ccncc1 (centres undefined)	1320	0.43 (inactive)
O=C(Cc1cccc2ccccc12)NCCC1=CCCCC1	1280	-0.27 (inactive)
Cn1nc(C(C)(C)C)c([N+](=O)[O-])c1C(N)=O	1080	-0.1 (inactive)
Cc1cc(C)c2[nH]c(=O)c(CN(Cc3ccccc3)C(=S)NCCCN(C)C)cc2c1	1260	-0.25 (inactive)
O=C(CSc1nnc(-c2ccc(NS(=O)(=O)c3ccccc3)cc2)o1)NCC1CCCO1 (centres undefined)	1210	0.05 (inactive)
CC12CN(NC(=O)c3ccc(Cl)cc3)C3(C#N)CC1CCC23C (centres undefined)	1610	-0.1 (inactive)
COc1ccc(NC(=O)CCN2C(=O)/C(=C/c3ccc4c(c3)OCO4)SC2=S)cc1	965	-0.34 (inactive)
O=C(NCc1ccc(F)cc1)C1CCC(CNc2c(N3CCOCC3)c(=O)c2=O)CC1 (centres undefined)	1000	-0.88 (inactive)
Cc1nn(-c2ccccc2)c(Cl)c1C(=O)Nc1ccccc1	1480	-0.05 (inactive)
CCc1cc(C(=O)OC)c(NC(=O)CC2Sc3ccc(C(F)(F)F)cc3NC2=O)s1 (centres undefined)	1330	3.33 (active)
CN(C)S(=O)(=O)c1cccc(-c2nn(-c3ccccc3)cc2/C=C2\SC(=S)N(CC(=O)O)C2=O)c1	1060	-0.06 (inactive)
Cc1ccc(OCC(=O)Nc2nnc(-c3ccco3)s2)cc1	1050	-0.23 (inactive)
C=CCNC(=S)N1CCN(CCN=Cc2c(C)[nH]n(-c3ccc([N+](=O)[O-])cc3)c2=O)CC1	1470	1.08 (inactive)
O=C(CC1Nc2ccccc2NC1=O)Nc1ccccc1NC(=O)CC1Nc2ccccc2NC1=O (centres undefined)	1140	0.1 (inactive)
Cc1nn(-c2ccccc2)c(C)c1NC(=O)COc1ccc(Cl)cc1Cl	1470	1.23 (inactive)
NS(=O)(=O)c1ccc(NC(=O)COC(=O)c2cc3ccccc3oc2=O)cc1	1430	0.45 (inactive)
O=C(COC(=O)C12CC3CC(CC(O)(C3)C1)C2)NC12CC3CC(CC(C3)C1)C2	1360	-1.25 (inactive)
Cc1ccc(CNC(=O)C2CC(=O)N(C3CCCCCCC3)C2)cc1 (centres undefined)	1550	-0.31 (inactive)
CC(=O)Nc1nc(C)c(-c2csc(Nc3ccc(S(N)(=O)=O)cc3)n2)s1	1500	-2.49 (inactive)
CC1=NNC(=O)C1CC(=O)N/N=C/c1ccncc1 (centres undefined)	1010	1.19 (inactive)
CN1CCN(C(=O)/C(=C\c2cccs2)NC(=O)c2cccs2)CC1	1240	6.06 (active)
